Common to all, as to type: functional
Assay [1] concerns the target Solute carrier family 2, facilitated glucose transporter member 1 (Homo sapiens) (UniProt P11166). Kind of assay: ST_JUDE_LEISH: Cytotoxicity at 2uM final concentration against transgenic Leishmania Mexicana promastigotes LmGLUT1 that are glucose transport deficient and complemented with the human glucose transporter GLUT1. Activity is measured by DNA content using SYBR green in vitro.

Assay [2] addresses Hexose transporter 1 (Plasmodium falciparum) (UniProt O97467). Put plainly: ST_JUDE_LEISH: Cytotoxicity at 2uM final concentration against transgenic Leishmania Mexicana promastigotes LmPfHT that are glucose transport deficient and complemented with the Plasmodium falciparum hexose transporter. Activity is measured by DNA content using SYBR green in vitro.
The target of assay [3] is Glucose transporter (Leishmania mexicana) (UniProt O61059). Kind of assay: ST_JUDE_LEISH: Cytotoxicity at 2uM final concentration against transgenic Leishmania Mexicana promastigotes LmGT2 that are glucose transport deficient and complemented with the L. Mexicana glucose transporter 2. Activity is measured by DNA content using SYBR green in vitro.

Molecules are shown by their SMILES.

Chain of Solute carrier family 2, facilitated glucose transporter member 1 (Homo sapiens) (P11166 whole entry): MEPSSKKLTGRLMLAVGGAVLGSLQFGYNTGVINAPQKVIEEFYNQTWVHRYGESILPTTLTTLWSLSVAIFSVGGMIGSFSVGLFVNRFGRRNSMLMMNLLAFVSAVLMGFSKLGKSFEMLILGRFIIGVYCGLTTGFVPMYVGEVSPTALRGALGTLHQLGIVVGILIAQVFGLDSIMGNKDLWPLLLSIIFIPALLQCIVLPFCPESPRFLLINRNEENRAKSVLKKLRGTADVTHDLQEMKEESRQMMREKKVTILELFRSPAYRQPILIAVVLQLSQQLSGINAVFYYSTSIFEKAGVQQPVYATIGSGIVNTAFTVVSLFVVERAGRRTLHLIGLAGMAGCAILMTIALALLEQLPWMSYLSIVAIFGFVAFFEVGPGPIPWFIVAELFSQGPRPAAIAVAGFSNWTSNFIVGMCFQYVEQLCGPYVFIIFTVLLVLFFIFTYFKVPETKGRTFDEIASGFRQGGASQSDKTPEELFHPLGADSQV

For orientation: inhibition means the drop in the measured response relative to a control, in per cent. In the case of `COc1ccc2nccc([C@@H](O)CN3CCC(NCc4cc5cccc(OC)c5o4)CC3)c2c1`, the figures for the inhibition in assay [1], in assay [2] and in assay [3] were 1.32%, 3.57% and -0.75%, respectively.

For the compound `Cc1[nH]c2c(NCc3ccc(F)cc3)nccc2c1C`, the values for the inhibition in assay [1], in assay [2] and in assay [3] were 4.48%, 4.33% and 2.57%, respectively.

`CCC(c1ccccc1)c1nn2c(-c3cccs3)nnc2s1` (configuration not stated): the inhibition in assay [1] was 2.96%; in assay [2] it was 3.46%; in assay [3] it was 0.64%.

Consider `COc1cc2nc(Nc3ccc4c(ccn4Cc4ccccc4)c3)nc(Nc3ccc4c(ccn4Cc4ccccc4)c3)c2cc1OC`, for which the inhibition in assay [1] was 1.55%; in assay [2], 1.97%; in assay [3] it was 3.43%.

As to `FC(F)(F)Oc1cccc(CNc2noc(-c3sccc3Br)n2)c1`, the inhibition in assay [1] amounted to 2.52%; in assay [2], 2.93%; in assay [3], 0.8%.

In the case of `COc1ccc(-c2ccc(NC(=O)c3ccc(C#N)cc3)c(F)c2)cc1CN(C)CCN(C)C`, the inhibition in assay [1] was 0.85%; in assay [2] it was -0.56%; in assay [3], 0.45%.

`Cc1c(Cl)ccc2sc(N3CCN(C(=O)c4ccc([N+](=O)[O-])o4)CC3)nc12`: the inhibition in assay [1] came out at 71.9%; in assay [2], 57.6%; in assay [3] it was 30%.

Regarding `Cc1cc(NC(=O)Nc2ccc3ncccc3c2)c2ccccc2n1`, the inhibition in assay [1] is 4.47%; in assay [2], 3.97%; in assay [3], 1.94%.

With `Cc1noc(-c2ccccc2)c1CN1CCCC2(CC(C(=O)NCc3cccc(F)c3F)=NO2)C1` (configuration not stated), the inhibition in assay [1] is 0.11%; in assay [2], -0.09%; in assay [3], -0.8%.

For the compound `Cc1nc(-c2nc(NCCc3cnccn3)ncc2-c2ccsc2)sc1C`, the inhibition in assay [1] was 0.04%; in assay [2], 0.59%; in assay [3] it was -2.39%.

As for `Cc1ccc(NC(=O)c2ccc(N3CCN(c4ccncc4)CC3)cn2)cc1F`, the inhibition is 109% in assay [1], 95.4% in assay [2] and 102% in assay [3].

`O=C(CC(=O)C(F)(F)F)c1ccc2c(c1)OCO2`: the figures for the inhibition in assay [1], in assay [2] and in assay [3] were 1.45%, 1.74% and 2.14%, respectively.

With `CCOC(=O)c1cnc2c(OC)cc(OC)c(Cl)c2c1Nc1ccccc1`, the inhibition in assay [1] was 5.44%; in assay [2], 4.89%; in assay [3], 6.19%.

On to `COC(=O)c1ccc(C(=O)NCCCCN2CCC(c3ccc4c(c3OC)CCCC4)CC2)cc1-c1ccc(C(F)(F)F)cc1`, for which the inhibition in assay [1] turned out to be 2.23%; in assay [2] it was 1.47%; in assay [3], 2.29%.

For `CCOc1ccc(NC(=O)c2cn3nc(-c4ccc(OCC)cc4)cc3nc2C2CCNCC2)cc1`, the inhibition in assay [1] was found to be 1.5%; in assay [2], 2.58%; in assay [3], 3.37%.

Consider `CC1(C)N=C(N)N=C(N)N1c1cc(Cl)c(Cl)c(Cl)c1`, for which the inhibition in assay [1] is 1.4%; in assay [2], 0.23%; in assay [3], 2.36%.

As to `CCOc1ccc(-c2nonc2NC(=O)c2ccco2)cc1OCC`, the inhibition was 1.01% in assay [1], -0.52% in assay [2] and 0.72% in assay [3].

`COc1ccc(CCCN2C(=O)C(c3ccccc3)(c3ccccc3)N=C2N)cc1`: the inhibition is -1.19% in assay [1], -0.94% in assay [2] and -1.7% in assay [3].

Take `Cc1cccc2nc(-c3cccc(-c4cccc(NC(=O)CNc5ccc(C(N)=O)cc5)c4)c3)[nH]c12`: the inhibition came out at 4.73% in assay [1], 4.35% in assay [2] and 3.03% in assay [3].

As to `CC(C)N1CCN(c2ccc(OCCCCN3CCN(c4cccc(Cl)c4Cl)CC3)cc2Cl)CC1`, the results for the inhibition in assay [1], in assay [2] and in assay [3] were -1.28%, 0.44% and -2.3%, respectively.

Take `O=[N+]([O-])c1cc2c(cc1C=NNc1nc(=Nc3ccccc3)[nH]c(=Nc3ccccc3)[nH]1)OCO2`: the values for the inhibition in assay [1], in assay [2] and in assay [3] were 1.53%, 1.47% and -2.69%, respectively.

Regarding `OC1CCCN(Cc2ccc(-c3ccc(-c4nc5cc(F)ccc5[nH]4)cc3)cc2)C1` (configuration not stated), the inhibition in assay [1] was found to be 9.06%; in assay [2], 8.43%; in assay [3] it was 6.49%.

Turning to `Cc1ccc(NC(=O)Nc2ccc(Cl)cc2)cc1-c1cccc(C(=O)Nc2ccc(F)cc2)c1`, the inhibition was -1.9% in assay [1], 2.5% in assay [2] and 5.14% in assay [3].

Turning to `N=c1n(CCN2CCCC2)c2ccccc2n1CC(O)c1ccc(Cl)c(Cl)c1` (configuration not stated), the inhibition turned out to be 1.98% in assay [1], 1.57% in assay [2] and 9.08% in assay [3].

For the compound `Cc1cc(C(=O)OCC(=O)Nc2c(C)n(C)n(-c3ccccc3)c2=O)c(C)n1-c1ccc(F)cc1`, the inhibition in assay [1] was -2.25%; in assay [2], -1.81%; in assay [3], -0.97%.

As to `Cc1ccccc1C1CCN(C2CCC(NC(=O)/C=C/c3cccc(Cl)c3F)CC2)CC1` (configuration not stated), the inhibition was determined as 3.45% in assay [1], 1.79% in assay [2] and 1.85% in assay [3].

As to `Cc1[nH]c(C)c(-c2cccc(-c3ccc(OC(F)(F)F)cc3)c2)c(=O)c1Br`, the inhibition in assay [1] is 1.89%; in assay [2] it was 4.46%; in assay [3] it was -1.64%.

Turning to `Cc1cc(-c2cc3nc4c(c(O)n3n2)CCCC4)c(C)o1`, the values for the inhibition in assay [1], in assay [2] and in assay [3] were 4.05%, 8.94% and 6.14%, respectively.

For the compound `COc1ccc2nccc([C@@H](O)CN3CCC(NCc4cnc5c(c4)NC(=O)CS5)C(F)C3)c2c1` (some centres not stated), the inhibition in assay [1] was -0.32%; in assay [2] it was -0.31%; in assay [3], 0.86%.

On to `N#Cc1ccc2c(c1)CCN(CCC1CCC(NC(=O)c3ccc(-c4ccccn4)s3)CC1)CC2` (configuration not stated), for which the inhibition amounted to 13.3% in assay [1], 9.45% in assay [2] and 9.9% in assay [3].

Take `CCCCCCN(C(=O)OCc1ccccc1)C1CCN(C(=O)OC(C)(C)C)CC1C(=O)OCC` (configuration not stated): the inhibition in assay [1] came to 7.92%; in assay [2], 6.27%; in assay [3] it was 7.27%.

As to `CS(=O)(=O)c1ccc(CCNCc2ccc(-c3ccc(CNC4Cc5ccccc5C4)cc3)nc2)cc1`, the inhibition in assay [1] was -0.55%; in assay [2], -0.45%; in assay [3], 2.3%.

Take `C=CCn1c(SCc2c(C)noc2C)nc2scc(-c3cccs3)c2c1=O`: the inhibition in assay [1] is 0.98%; in assay [2], 0.21%; in assay [3], -5.13%.

Regarding `CS(=O)(=O)CCNC(=O)c1ccc(-c2cc3c(Nc4ccc5c(cnn5Cc5ccccc5)c4)ncnc3cn2)o1`, the values for the inhibition in assay [1], in assay [2] and in assay [3] were 3.86%, 3.93% and 4.93%, respectively.

As for `O=c1cc(NCCCNCc2cc(C(F)(F)F)ccc2F)[nH]c2ccccc12`, the inhibition in assay [1] came out at 0.7%; in assay [2] it was 0.86%; in assay [3], 3.1%.

On to `CC(C)c1cc(N)c2cc(NC(=O)COCC(=O)Nc3ccc4nc(C(C)C)cc(N)c4c3)ccc2n1`, for which the inhibition in assay [1] stood at 5.18%; in assay [2], 5.67%; in assay [3], 5.02%.

In the case of `COc1cc(C(=O)N2CCOC(CCN3CCC[C@H]3C(=O)Nc3ccccc3)(c3ccc(Cl)c(Cl)c3)C2)cc(OC)c1OC` (some centres not stated), the inhibition came to 6.58% in assay [1], 5.14% in assay [2] and 2.89% in assay [3].

Consider `O=C(Nc1cccc(CN2CCCN(Cc3ccccc3)CC2)c1)c1cc2ccccc2s1`, for which the inhibition in assay [1] is 1.27%; in assay [2], 1.24%; in assay [3] it was -4.49%.

Consider `Cc1cccc2nc(-c3ccc(-c4cccc(NC(=O)c5cnn6cccnc56)c4)cc3)[nH]c12`, for which the inhibition in assay [1] was determined as 15.4%; in assay [2], 11.7%; in assay [3], 8.93%.

Consider `COc1ccc2ccccc2c1C=NN=c1cc[nH]c2ccc(F)cc12`, for which the inhibition in assay [1] was found to be 3.72%; in assay [2], 2.24%; in assay [3] it was 7.98%.

For the compound `Cc1ccc(C2CCN(CCCCNC(=O)c3ccc(NC(=O)c4ccc(Cl)cc4)cc3)CC2)c(OCC(F)(F)F)c1`, the inhibition in assay [1] was 0.04%; in assay [2], 1.32%; in assay [3] it was 0.66%.

Regarding `CN(C)Cc1ccc(-c2ccc(NC(=O)c3ccc4c(=O)n(Cc5ccccc5)cnc4c3)cc2)cc1`, the values for the inhibition in assay [1], in assay [2] and in assay [3] were 95.2%, 94% and 63.3%, respectively.

In the case of `Cc1n[nH]c2cc(Nc3ccnc(Nc4cccc(CN5CCOCC5)c4)n3)ccc12`, the inhibition was 7.68% in assay [1], 6.54% in assay [2] and 3.19% in assay [3].

Take `Cc1[nH]c(C)c(-c2csc3ccccc23)c(=O)c1Cl`: the inhibition turned out to be 5.32% in assay [1], 5.33% in assay [2] and 3.61% in assay [3].

Take `CCOC(=O)c1ccc(-n2c(C)cc(C=C3SC(=Nc4ccccc4)N(C4CCCC4)C3=O)c2C)cc1`: the inhibition was 3.76% in assay [1], 3.52% in assay [2] and 4.67% in assay [3].

As to `CCN(CC)c1nc(N)c2c(N)nc3c(c2c1C#N)C(=O)CN3Cc1ccccc1`, the inhibition in assay [1] was determined as 7.21%; in assay [2] it was 6.8%; in assay [3], 6.97%.

On to `CC1(C)NC(N)=NC(=N)N1OCCSCCON1C(=N)N=C(N)NC1(C)C`, for which the figures for the inhibition in assay [1], in assay [2] and in assay [3] were -0.9%, 0.07% and -0.26%, respectively.

With `C=CCOc1cc(Cc2cnc(N)nc2N)cc(OC)c1OC`, the inhibition was 1.5% in assay [1], -3.15% in assay [2] and -1.97% in assay [3].

Take `Cc1cc(Nc2cccc(C(F)(F)F)c2)nc(NCc2ccccc2)n1`: the inhibition in assay [1] was 29.6%; in assay [2], 42.8%; in assay [3], 10.1%.

On to `CC(C)CCN1CCC(Oc2ccc(NC(=O)c3cccs3)cc2Cl)C1` (configuration not stated), for which the inhibition in assay [1] was 10.2%; in assay [2], 11.8%; in assay [3] it was 9.02%.

As for `CC(C)CN(C)Cc1ccc(-c2ccc(-c3nc4ccccc4[nH]3)s2)cc1`, the inhibition in assay [1] was -1.24%; in assay [2], -0.64%; in assay [3], -1.65%.

Turning to `N=C1N=C(N)NCN1OCc1ccc(Cl)c(Cl)c1`, the inhibition is 3.39% in assay [1], 1.71% in assay [2] and -0.31% in assay [3].

For `COc1ccc2nccc([C@@H](O)CN3CCC(NCc4cnc5c(c4)NC(=O)CS5)CC3)c2c1`, the inhibition was 2.7% in assay [1], 4.54% in assay [2] and 1.2% in assay [3].

Regarding `COc1ccc(-c2ccc(NC(=O)c3ccc(Cl)cc3)cc2)cc1CN1CCN(C)CC1`, the inhibition in assay [1] is -0.67%; in assay [2], -2.59%; in assay [3], -0.55%.

These data come from ChEMBL document CHEMBL3433997, “St. Jude Leishmania screening dataset” (2016).
